# Screening data (PubChem BioAssay)
# Mac1 fbg inh = inhibitors of CD11b/CD18 adhesion to fibrinogen, primary screen, K562 cells, luminescence. 93,000 tested, 0.54% active. Integrin beta-2 (Homo sapiens) + Integrin alpha-M (Homo sapiens), P05107+P11215. ATPlite luminescence; Mn2+ added to activate the integrin. inhibition, % at 10 µM;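 active = primary inhibition of 50% or more at 10 µM, then 40% or more on retest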
# CYP2C19 inhib = blockers of cytochrome P450 2C19 activity – biochemical, luminescence, ADME assay, primary screen. P33261. CYP2C19 Supersomes, luciferin-H EGE luminescence, 30 min. inhibition, % at 5 µM. 96,000 tested, 21% active. AID 778, 2007;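 active = CYP2C19 inhibition above a set limit at 5 µM in the primary screen, cut at about 50% in these data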;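 note: plate controls were negative control wells for no effect and 2.5 mM tranylcypromine positive control for full effect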
# Target sequence (P33261 whole entry, looked up): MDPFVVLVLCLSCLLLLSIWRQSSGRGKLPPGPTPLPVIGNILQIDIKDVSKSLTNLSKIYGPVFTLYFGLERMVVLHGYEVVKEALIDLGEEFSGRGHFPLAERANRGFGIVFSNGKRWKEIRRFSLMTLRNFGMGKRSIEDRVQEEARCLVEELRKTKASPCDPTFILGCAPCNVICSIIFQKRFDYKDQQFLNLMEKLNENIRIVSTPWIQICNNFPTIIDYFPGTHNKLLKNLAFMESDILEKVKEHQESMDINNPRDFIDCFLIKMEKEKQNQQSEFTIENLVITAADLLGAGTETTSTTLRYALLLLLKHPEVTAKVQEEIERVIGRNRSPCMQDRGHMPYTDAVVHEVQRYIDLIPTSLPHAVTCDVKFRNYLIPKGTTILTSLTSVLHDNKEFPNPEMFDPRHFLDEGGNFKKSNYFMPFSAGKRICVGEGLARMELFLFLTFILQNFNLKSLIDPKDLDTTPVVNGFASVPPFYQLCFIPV
# CYP2C9 inh = blockers of cytochrome P450 2C9 activity – biochemical, luminescence, ADME assay, primary screen; P11712; CYP2C9 Supersomes, luciferin-H conversion; inhibition, % at 5 µM; 96,000 tested, 20% active;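 active = blocking of liver enzyme CYP2C9 beyond about 50% at 5 µM, limit read from the data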
# CYP2C9 activ = human CYP2C9 activators, primary screen, biochemical, luminescence | recombinant CYP2C9, luciferin-H conversion; active compounds read high; factor 1 = untreated enzyme, 0 = blocked | 96,000 tested, 1.4% active | activation factor at 5 µM | Cytochrome P450 2C9 (Homo sapiens), P11712 | AID 1024, 2008;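 active = activation factor of 2 or more for CYP2C9 at a 5 µM dose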;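 note: 0 = sulfaphenazole-blocked wells and 1 = vehicle-only wells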
# Mac1 fbg enh = enhancers of CD11b/CD18 adhesion to fibrinogen, primary screen, K562 cells, luminescence. ATPlite luminescence. activation, % at 10 µM. 93,000 tested, 0.07% active. Integrin beta-2 (Homo sapiens) + Integrin alpha-M (Homo sapiens), P05107+P11215;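 active = 10 µM primary screen giving 50% or more activity, confirmed by 40% or more on retest at that dose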
# CYP2C19 act = human CYP2C19 activators, primary screen, biochemical, luminescence; 96,000 tested, under 10 active; activation factor at 5 µM; recombinant CYP2C19, luciferin-H EGE luminescence; active compounds read high; 0 = fully inhibited enzyme, 1 = untreated enzyme; Cytochrome P450 2C19 (Homo sapiens), P33261;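 active = activation factor of at least 2 at 5 µM in the primary screen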;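 note: 0 = wells with 2.5 mM tranylcypromine and 1 = vehicle-only wells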
# Active calls of the source: *; . = not tested or not shown. Shown are actives, neighbours in structure and some others; about 28% of the full set was active somewhere.
SMILES,Mac1 fbg inh,CYP2C19 inhib,CYP2C9 inh,CYP2C9 activ,Mac1 fbg enh,CYP2C19 act
CN1CCN(c2cc3c(c4c2[nH]c2ccccc24)C(=O)CC(C)(C)C3)CC1,16.5,60.7*,78.5*,0.2,8.8,0.4
CCOC(=O)N1CCC(NC(=O)CC(NS(=O)(=O)c2ccc(Cl)cc2)c2ccco2)CC1 (centres undefined),-19.0,59.7*,53.8*,0.5,5.8,0.4
CCOC(=O)CSc1nc(Nc2ccc3c(c2)OCO3)c2ccccc2n1,-13.9,85.6*,98.2*,0,0.5,0.1
CCn1c(C(C)NC(=O)c2ccc(OC)c(OC)c2)nc2ccccc21 (centres undefined),3.0,21.9,12.7,0.9,-2.3,0.8
Cc1noc(C)c1C(=O)OCC(=O)c1c(N)n(CC(C)C)c(=O)n(C)c1=O,9.3,1.2,37.7,0.6,-2.6,1
CCOC(=O)C(Oc1ccc(=O)n(-c2ccccc2)n1)C(C)=O (centres undefined),-12.7,56.3*,-2.4,1,1.8,0.4
CCOC(=O)CNC(=O)CSc1nc(Cc2cccs2)nc2ccccc12,.,57.6*,43.8,0.6,.,0.4
Cc1ccc(S(=O)(=O)c2c(N)n(CC3CCOC3)c3nc4ccccc4nc23)cc1 (centres undefined),9.5,85.5*,81.7*,0.2,-2.7,0.1
CC1CCN(C(=O)CSc2nnc(Cc3cc(=O)[nH]c(=O)[nH]3)n2-c2ccc(Cl)cc2)CC1,-8.4,7.7,3.6,1,-1.3,0.9
Cc1onc(-c2c(Cl)cccc2Cl)c1C(=O)Nc1ccc2c(c1)OCCO2,-14.9,53.6*,88.5*,0.1,1.1,0.5
CCN(CCCNC(=O)COc1cc(=O)n(CC)c2ccccc12)Cc1ccccc1,.,5.7,2.0,1,.,0.9
Clc1ccc(Oc2nc(Oc3ccc(Cl)cc3)nc(N3CCOCC3)n2)cc1,15.1,14.9,15.1,0.8,-3.2,0.9
COc1ccc(OC)c(/C=N/NC(=O)c2csc3ccccc23)c1,.,-3.0,-4.4,1,.,1
COc1ccc(C2CC(=O)c3cnc(NC(=O)c4cc(OC)cc(OC)c4)nc3C2)cc1 (centres undefined),-23.9,82.9*,69.4*,0.3,-0.2,0.2
S=C(c1ccc2c(c1)OCO2)N1CCCCC1,-5.4,94.4*,38.3,0.6,2.6,0.1
O=C(/C=C/c1ccco1)Nc1ccc2nn(-c3ccccc3)nc2c1,0.3,.,.,.,64.2,.
CC(=O)N=c1sc(C(C)(C)C)c(C)n1C,-0.2,14.9,-65.2,1.7,-0.4,0.9
O=S(=O)(Nc1nc2ccccc2nc1N1CCN(c2ccccc2F)CC1)c1ccc(Cl)cc1,93.2,28.9,100.1*,0,-7.3,0.7
Cn1c(=O)[nH]c(=O)c2c1nc(N1CCN(c3cccc(Cl)c3)CC1)n2CCCc1ccccc1,-2.1,10.1,15.6,0.8,6.6,0.9
CCOC(=O)Cn1c(=S)[nH]c2c(oc3ccc(Cl)cc32)c1=O,25.1,-1.6,75.5*,0.2,7.3,1
N#C/C(=C1/CCCCCN1)c1nc2ccccc2s1,-3.6,-4.8,2.7,1,-4.5,1
CCCCNc1cc(=O)n(C)c(=O)[nH]1,-3.4,5.1,5.8,0.9,-1.2,0.9
CCOC(=O)c1sc(NC(=O)CSc2nccc(C)n2)c(C#N)c1C,-0.1,10.5,24.4,0.8,-3.9,0.9
O=C(NC(=S)Nc1cc(C(F)(F)F)ccc1N1CCOCC1)c1sc2ccccc2c1Cl,-0.5,.,.,.,2.6,.
CCc1ccc(CCC(=O)Nc2nccs2)o1,-15.4,57.9*,47.6,0.5,3.1,0.4
SMILES,Mac1 fbg inh,CYP2C19 inhib,CYP2C9 inh,CYP2C9 activ,Mac1 fbg enh,CYP2C19 act
CCc1ccc(NC(=O)N(CCCN2CCOCC2)Cc2cccs2)cc1,-4.2,35.5,58.8*,0.4,-0.4,0.6
CCOC(=O)c1[nH]c2cc(OC)c(OC)cc2c1NC(=O)CN1CCN(c2ccc(OC)cc2)C(C)C1 (centres undefined),1.5,9.1,-11.3,1.1,-3.2,0.9
CCOc1ccc(C(C)=O)cc1COc1ccc(-n2cnnn2)cc1,-27.5,97.0*,78.2*,0.2,1.4,0
O=C1NN(c2ccc(Cl)c(Cl)c2)C(=O)/C1=C/c1cccc(OC(=O)c2cccs2)c1,-20.0,6.0,47.9,0.5,88.7,0.9
O=C(O)c1ccc(NS(=O)(=O)c2ccc(Cl)cc2)cc1,-1.6,-2.1,-7.1,1.1,-5.4,1
COc1ccc2[nH]c(C)c(CCN3C(=O)C4C5C=CC(C5)C4C3=O)c2c1 (centres undefined),-4.6,93.7*,37.2,0.6,-0.8,0.1
Cc1ccsc1C(=O)OCC(=O)N1CC(=O)Nc2ccccc21,10.4,10.3,-32.2,1.3,-1.8,0.9
COc1ccc(S(N)(=O)=O)cc1C(=O)NCC1(N2CCCCC2)CCCCC1,5.7,0.9,-6.8,1.1,-1.0,1
CCCn1cnc2c(c1=O)c1nc3ccccc3nc1n2CCC1=CCCCC1,-6.9,84.0*,58.1*,0.4,0.7,0.2
CCCCC1(C)Nc2ccccc2-c2nc3ccccc3n21 (centres undefined),9.8,80.9*,57.0*,0.4,5.5,0.2
Cc1cc(S(=O)(=O)Nc2ccc3ccccc3c2)c(C)s1,22.8,93.4*,64.0*,0.4,-4.4,0.1
COc1ccc(Sc2ccc(NC(=O)c3ccccc3Cl)cc2C#N)cc1,.,15.8,-10.7,1.1,.,0.8
O=C(Cn1ccc2ccccc2c1=O)NCCC(=O)N1CCN(c2cccc(Cl)c2)CC1,1.3,7.9,-2.4,1,-3.8,0.9
O=C(CN1CCN(c2ccccn2)CC1)NCCc1ccccc1,2.8,12.0,35.8,0.6,1.2,0.9
CN1CCN(C(c2cccc(C(F)(F)F)c2)c2nnnn2C(C)(C)C)CC1 (centres undefined),-7.8,4.2,13.7,0.9,3.3,1
CC(C)Nc1oc(Cc2cccc3ccccc23)nc1C#N,-5.4,98.9*,55.8*,0.4,-1.6,0
CCn1cc(C(=O)NC2CCCCCC2)c2cc(OC)c(OC)cc2c1=O,0.5,4.2,5.5,0.9,1.2,1
CCOCC(=O)Nc1ccc(S(=O)(=O)NCCc2ccccc2)cc1,14.2,60.3*,30.2,0.7,-0.2,0.4
CCc1ccc2[nH]c(O)c(N=Nc3nc(-c4ccccc4)cs3)c2c1,.,11.6,12.3,0.9,.,0.9
O=C(O)c1ccc(N2Cc3ccccc3C2)cc1O,4.8,47.5,52.6*,0.5,-1.0,0.5
O=c1c2c3n(c(=O)nc2[nH]n1-c1ccccc1)CCCCC3,14.7,1.4,5.4,0.9,-2.4,1
COc1ccc(N2C(=O)CSC2c2ccncc2)cc1 (centres undefined),-15.1,41.4,58.0*,0.4,-1.7,0.6
O=C(c1cnccn1)N1CCN(C/C=C/c2ccccc2)CC1,-5.0,7.5,3.4,1,-3.9,0.9
